In PubChem BioAssay (NCATS) one finds Potency and activity, negative = cell killing data, which are given here for 13 molecules.

SMILES strings stand for the structures. Records with an inconclusive call do not appear. The source holds several records for some structures; these can differ, active in one and inactive in another. The source made the active and inactive calls. Calls follow the shape of the dose curve; as a rule, active = well fitted curve in the direction sought with a large enough effect; inconclusive = small, poorly fitted or top-dose-only effect, or another doubt; inactive = no such curve, though single readings can be large; an effect the other way counts as inactive or inconclusive.

Assay [1] has as its system HeLa. The experiment in a line: Primary qHTS to identify gynecologic anti-cancer compounds using libraries of approved drugs and bioactive compounds (AID 1345084). Also: nearly all actives have a fitted effect of over 55% in size. Conditions: Gynecologic cancer cell panel viability, ATPlite luminescence, 48 h; series mostly up to 57.5 µM. The gist of the method:
(§1)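 ATP-based viability (ATPlite), 1,000 cells/well, 16 h pre-incubation, 48 h compound at 37 C, 5% CO2, 15 min RT before read.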

Assay [2] relates to Hek293T. The description is as above. Conditions: Gynecologic cancer cell panel viability, ATPlite luminescence, 48 h, control line for the selectivity index; series mostly up to 57.5 µM. The gist of the method: as §1
In general terms: In ATP-based viability assays light output follows the ATP content of the culture.

In assay [3] the test system is JEG-3. Described as above. Conditions: Gynecologic cancer cell panel viability, ATPlite luminescence, 48 h; series mostly up to 57.5 µM. An outline of the steps:
as §1

Assay [4] has as its system OV90. The assay is described as above. As to conditions: Gynecologic cancer cell panel viability, ATPlite luminescence, 48 h; series mostly up to 57.5 µM. An outline of the steps:
as §1

The subject of assay [5] is PA-1. The assay is described as above. As to conditions: Gynecologic cancer cell panel viability, ATPlite luminescence, 48 h; series mostly up to 57.5 µM. The gist of the method: as §1
Assay [6] concerns SKOV3. Described as above. Conditions: Gynecologic cancer cell panel viability, ATPlite luminescence, 48 h; series mostly up to 57.5 µM. The gist of the method: as §1
Assay [7] deals with Tov-21-G. Described as above. As to conditions: Gynecologic cancer cell panel viability, ATPlite luminescence, 48 h; series mostly up to 57.5 µM. The gist of the method:
as §1

For assay [8], the system named is Tov112D. The assay is described as above. As to conditions: Gynecologic cancer cell panel viability, ATPlite luminescence, 48 h; series mostly up to 57.5 µM. The gist of the method: as §1
Assay [9] in a line: Drug repurposing screens with cells derived from glioblastoma tumor samples (AID 1345199). Also: nearly all actives have a fitted effect of over 40% in size. As to conditions: GBM patient neurospheres viability, ATP luminescence, 48 h. An outline of the steps:
(§2)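 Primary testing used CD133+ neurospheres from four GBM patients, seven concentrations, 48 h exposure and ATP-based viability; confirmation added three slower-growing patient lines.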

Assay [10] relates to astro. Described as above. Conditions: viability, ATP luminescence, 48 h; series mostly up to 45.9 µM. An outline of the steps: as §2
The mark [11] stands for this setting: at 45.9 µM (top of the series), tumour line B.
Where [12] appears, read: at 45.9 µM (top of the series), tumour line D.
Where [13] appears, read: at 46.1 µM (top of the series), tumour line C.
Where [14] appears, read: at 20 µM (top of the series), tumour line C.
Setting [15] is: at 21.2 µM (top of the series), tumour line B.
The mark [16] stands for this setting: at 21.2 µM (top of the series), tumour line D.
% is scaled to controls: 0 for no effect and ±100 for the full control effect; potency is read from the fitted curve at half-maximal effect.

Consider `C[C@@H]1C[C@H]2[C@@H]3C[C@H](F)C4=CC(=O)C(Cl)=C[C@]4(C)[C@@]3(F)[C@@H](O)C[C@]2(C)[C@@]1(O)C(=O)CO`, for which the Potency result in assay [1], in [2], in [3], in [4], in [5] and in [6] was “inactive” each time. In addition, the Potency result in assay [7], in [8] and in [10] was “inactive” in each case. In addition, the activity, negative = cell killing in [9] (setting [11]) is -15.9% (inactive); in assay [9] (setting [12]), -23.3% (inactive); in [9] (setting [13]), -24.8% (inactive).
For `CN(C)CCCOc1nn(Cc2ccccc2)c2ccccc12`, the Potency entry in [1], in [2], in assay [3], in assay [8] and in assay [10] was “inactive” throughout. Further, the Potency was 14.1 µM (active) and inactive in [4]; 31.6 µM (active) and inactive in [5]; 22.4 µM (active) and inactive in [6]; 31.6 µM (active) and inactive in assay [7]; 1.58 µM (active) in assay [9] (tumour line A); 7.08 µM (active) in assay [9] (tumour line D). The activity, negative = cell killing in [9] (setting [14]) was -16.8% (inactive).
Turning to `Oc1ccc(Cl)c2cccnc12`, the Potency entry in assay [1], in [2], in [3], in assay [4], in assay [5] and in [6] was “inactive” in each case. Moreover, the Potency entry in assay [7], in assay [8] and in assay [10] was “inactive” throughout. In [9] (setting [13]), the activity, negative = cell killing was -0.921% (inactive).
For the molecule `CCOC(=O)c1cccc(N)c1`, the Potency entry in assay [1], in assay [2], in [3], in assay [4], in [5] and in assay [6] was “inactive” throughout. Besides, the Potency entry in [7], in [8] and in assay [10] was “inactive” each time. Further, the activity, negative = cell killing in assay [9] (setting [11]) is -17.6% (inactive); in assay [9] (setting [12]), 2.11% (inactive); in assay [9] (setting [13]), -0.117% (inactive).
With `CC(=O)O[C@]1(C(C)=O)CC[C@H]2[C@@H]3C[C@H](C)C4=CC(=O)CC[C@]4(C)[C@H]3CC[C@@]21C`, the Potency entry in assay [1], in assay [2], in assay [3], in assay [4], in assay [5] and in [6] was “inactive” in each case. Also, the Potency entry in assay [7], in assay [8] and in assay [10] was “inactive” throughout. Besides, the activity, negative = cell killing in [9] (setting [13]) is -19.7% (inactive). In addition, the Potency in [9] (tumour line A) is 17.8 µM (active).
As for `Cc1ccc(O)c2ncccc12`, the Potency result in assay [1], in assay [2], in assay [3], in assay [4], in [5] and in [6] was “inactive” each time. For the same molecule, the Potency entry in [7], in assay [8] and in [10] was “inactive” in each case.
Regarding `CCCCOc1ccc(OCCCN2CCOCC2)cc1`, the Potency entry in assay [1], in assay [2], in [3], in assay [4], in assay [5] and in assay [6] was “inactive” in each case. The Potency result in assay [7], in [8] and in assay [10] was “inactive” each time. Besides, the activity, negative = cell killing in assay [9] (setting [14]) was -6.83% (inactive). The Potency in assay [9] (tumour line A) is 4.47 µM (active).
For the molecule `CCCC(=O)Nc1ccc(OCC(O)CNC(C)C)c(C(C)=O)c1` (centres undefined), the Potency entry in [1], in assay [2], in [3], in assay [4], in [5] and in [6] was “inactive” each time. In addition, the Potency entry in [7], in assay [8] and in [10] was “inactive” in each case. Also, the activity, negative = cell killing in assay [9] (setting [14]) was -9.42% (inactive); in assay [9] (setting [15]), -3.87% (inactive); in assay [9] (setting [16]), 11% (inactive).
For `NCCc1ccn[nH]1`, the Potency entry in assay [1], in assay [2], in assay [3], in assay [4], in assay [5] and in [7] was “inactive” in each case. Further, the Potency result in assay [8] and in assay [10] was “inactive” each time. Besides, the activity, negative = cell killing in [9] (setting [14]) was -4.24% (inactive); in assay [9] (setting [15]) it was -2.24% (inactive); in assay [9] (setting [16]), 2.99% (inactive); in assay [9] (at 21.3 µM (top of the series), tumour line A), -21.3% (inactive).
Consider `O=C(CCN1CCC(c2ccccc2)C1)c1ccc2c(c1)OCCO2` (centres undefined), for which the Potency entry in [1], in [2], in assay [3], in [4], in [5] and in [7] was “inactive” in each case. Moreover, in assay [8], the Potency result was “inactive”.
Take `CCOC(=O)OC(C)OC1=C(C(=O)Nc2ccccn2)N(C)S(=O)(=O)c2ccccc21` (centres undefined): the Potency entry in assay [1], in [2], in [3], in assay [4], in assay [5] and in [6] was “inactive” each time. Besides, the Potency result in assay [7], in [8] and in assay [10] was “inactive” in each case. Moreover, the activity, negative = cell killing is -23.8% (inactive) in assay [9] (setting [11]), -1.93% (inactive) in assay [9] (setting [12]) and 20.6% (inactive) in assay [9] (setting [13]).
As to `Cc1ncc(CSSCc2cnc(C)c(O)c2CO)c(CO)c1O`, the Potency result in assay [1], in assay [2], in assay [3], in assay [4], in assay [5] and in [6] was “inactive” each time. For the same molecule, the Potency entry in [7], in [8] and in [10] was “inactive” throughout. Besides, the values for the activity, negative = cell killing in [9] (setting [11]), in assay [9] (setting [12]) and in assay [9] (setting [13]) were -0.0133% (inactive), -10.6% (inactive) and 3.55% (inactive), respectively.
Consider `CC(C)(CO)[C@@H](O)C(=O)NCCCO`, for which the Potency result in assay [1], in assay [2], in assay [3], in [4], in assay [5] and in [6] was “inactive” in each case. Moreover, the Potency entry in assay [7], in [8] and in assay [10] was “inactive” each time. Also, the activity, negative = cell killing is -12% (inactive) in [9] (setting [11]), -24.7% (inactive) in assay [9] (setting [12]) and -3.06% (inactive) in [9] (setting [13]).
